The nature of assay [1]: qHTS RealTime-Glo MT Cell Viability Assay in HEK293 cells - 0 hour (AID 1224880). Note: nearly all actives have a fitted effect of over 45% in size. Note: potency is the fitted concentration of half-maximal effect. A digest of the protocol: (§1)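 Luminescence readout at each listed time point; HEK293, 600 cells/well, RealTime-Glo MT reagent added with cells; compounds pinned (23 nL in DMSO) after 5 h at 37 C; continuous culture at 37 C.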
In general terms: qHTS replaces the single test concentration by a dilution series.

Assay [2] in a line: A CellTox Green Cytotoxicity Assay to monitor cytotoxicity in HEK293 cells - 32 hour (AID 1224881). Note: nearly all actives have a fitted effect of over 40% in size. A digest of the protocol: (§2)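 Read-out: fluorescence of a cell-impermeant cyanine dye staining DNA of dead cells, proportional to cytotoxicity. HEK293, 600 cells/well with reagent, compound (23 nL DMSO) added after 5 h; reads at 0, 8, 16, 24, 32, 40 h.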
A short description of assay [3]: A CellTox Green Cytotoxicity Assay to monitor cytotoxicity in HepG2 cells - 0 hour (AID 1224882). Note: nearly all actives have a fitted effect of over 35% in size. The procedure, abridged: (§3)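 HepG2, 600 cells/well premixed w/ CellTox Green; 5 h settle, 37 C/5% CO2; pintool cpd add (DMSO); 37 C, 40 h; fluorescence read at 0, 8, 16, 24, 32, 40 h.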
Assay [4] can be described thus: A CellTox Green Cytotoxicity Assay to monitor cytotoxicity in HepG2 cells - 32 hour (AID 1224883). Note: nearly all actives have a fitted effect of over 50% in size. The procedure, abridged:
as §3

Assay [5] is described as follows: A CellTox Green Cytotoxicity Assay to monitor cytotoxicity in HEK293 cells - 8 hour (AID 1224884). Note: nearly all actives have a fitted effect of over 35% in size. The procedure, abridged: as §2
A short description of assay [6]: qHTS RealTime-Glo MT Cell Viability Assay in HepG2 cells - 16 hour (AID 1224885). Note: nearly all actives have a fitted effect of over 50% in size. Note: potency is the fitted concentration of half-maximal effect. The procedure, abridged: (§4)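 HepG2 suspension premixed with RealTime-Glo reagents is plated at 600 cells per well and left 5 h at 37 C/5% CO2. Compounds in DMSO then go in, and bioluminescence reflecting viable cell number is recorded over 40 h.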
The nature of assay [7]: qHTS RealTime-Glo MT Cell Viability Assay in HEK293 cells - 24 hour (AID 1224886). Note: nearly all actives have a fitted effect of over 50% in size. Note: potency is the fitted concentration of half-maximal effect. A digest of the protocol:
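Reads taken at 0, 8, 16, 24, 32 and 40 h from the same wells. HEK293 cells (600/well) carried RealTime-Glo reagents from seeding, with compound added after a 5 h settle at 37 C.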

Assay [8] is described as follows: qHTS RealTime-Glo MT Cell Viability Assay in HEK293 cells - 8 hour (AID 1224887). Note: nearly all actives have a fitted effect of over 50% in size. Note: potency is the fitted concentration of half-maximal effect. A digest of the protocol:
as §1

Assay [9] in a line: A CellTox Green Cytotoxicity Assay to monitor cytotoxicity in HEK293 cells - 16 hour (AID 1224888). Note: nearly all actives have a fitted effect of over 35% in size. The procedure, abridged: as §2
Assay [10] is described as follows: qHTS RealTime-Glo MT Cell Viability Assay in HepG2 cells - 0 hour (AID 1224889). Note: nearly all actives have a fitted effect of over 50% in size. A digest of the protocol:
as §4

Records with an inconclusive call do not appear. Activity calls are given as the source filed them. Calls come from the whole dose curve; as a rule, active = well fitted curve in the direction sought with a large enough effect in the repeat runs; inconclusive = weak or mixed curves; inactive = no such curve, though single readings can be large; an effect the other way counts as inactive or inconclusive.

Results on 24 compounds are retold here after PubChem BioAssay (Tox21).

As for `COC(=O)c1cc(S(N)(=O)=O)ccc1OC`, the Potency result in assay [1], in assay [2], in assay [3], in [4], in assay [5] and in assay [6] was “inactive” throughout. Also, the Potency entry in assay [7], in assay [8], in assay [9] and in assay [10] was “inactive” in each case.
As for `CN1Cc2cc(C(=O)N3CCC(C4CCNCC4)CC3)ccc2N[C@@H](CC(=O)O)C1=O`, the Potency result in assay [1], in assay [2], in assay [3], in [4], in assay [5] and in assay [6] was “inactive” throughout. Moreover, the Potency entry in assay [7], in [8] and in [9] was “inactive” in each case.
On to `Fc1c(F)c(F)c(Br)c(F)c1F`, for which the Potency entry in assay [1], in assay [2], in [3], in assay [4], in [5] and in [6] was “inactive” in each case. Besides, the Potency entry in assay [7], in assay [8], in assay [9] and in [10] was “inactive” each time.
`C[N+]1(C)CCC(=C(c2ccccc2)c2ccccc2)CC1`: the Potency result in assay [1], in assay [2], in [3], in assay [4], in [5] and in assay [6] was “inactive” each time. Besides, the Potency entry in [7], in assay [8], in assay [9] and in [10] was “inactive” each time.
For the compound `Cc1ccc(Nc2nccc(N(C)c3ccc4c(C)n(C)nc4c3)n2)cc1S(N)(=O)=O`, the Potency entry in [1], in [2], in assay [3], in [4], in assay [5] and in assay [6] was “inactive” each time. For the same compound, the Potency entry in assay [9] is “inactive”. In addition, the Potency in assay [7] was 1.51 µM (active); in assay [8], 2.13 µM (active).
For `CC[C@H](NC(=O)c1cc(F)ccc1NS(=O)(=O)c1cccc2cccnc12)c1ccccc1`, the values for the Potency in assay [1] and in [6] were 23.2 µM (active) and 46.3 µM (active), respectively. In addition, the Potency entry in assay [2], in assay [3], in assay [4], in assay [5], in assay [7] and in assay [8] was “inactive” in each case. For the same compound, the Potency result in assay [9] was “inactive”.
Consider `Nc1ccc(S(=O)(=O)O)cc1`, for which the Potency entry in assay [1], in assay [2], in assay [3], in assay [4], in assay [5] and in [6] was “inactive” throughout. In addition, the Potency result in assay [7], in [8] and in assay [9] was “inactive” in each case.
`O=C(O)c1snc(Cl)c1Cl`: the Potency entry in assay [1], in [2], in [3], in assay [4], in assay [5] and in assay [6] was “inactive” each time. For the same compound, the Potency entry in [7], in assay [8] and in [9] was “inactive” in each case.
For `C[Si](NC1CCCCC1)(NC1CCCCC1)NC1CCCCC1`, the Potency entry in [1], in assay [2], in [3], in assay [4], in [5] and in [6] was “inactive” in each case. Moreover, the Potency result in [7], in assay [8] and in [9] was “inactive” in each case.
With `CC#N`, the Potency entry in [1], in assay [2], in [3], in assay [4], in assay [5] and in [6] was “inactive” each time. In addition, the Potency result in [7], in assay [8], in [9] and in assay [10] was “inactive” each time.
Take `CCCCC(CC)CNCC(CC)CCCC` (configuration not stated): the Potency result in assay [1], in [2], in assay [3], in [4], in [5] and in [6] was “inactive” in each case. In addition, the Potency entry in assay [7], in assay [8], in [9] and in [10] was “inactive” each time.
`N#C[C@@H]1C[C@@H]2C[C@@H]2N1C(=O)[C@@H](N)C12CC3CC(CC(O)(C3)C1)C2`: the Potency entry in assay [1], in [2], in assay [3], in assay [4], in [5] and in [6] was “inactive” in each case. The Potency entry in assay [7], in assay [8], in [9] and in assay [10] was “inactive” each time.
Regarding `Cn1c(=O)c2c(ncn2CC(=O)O)n(C)c1=O`, the Potency result in [1], in [2], in assay [3], in assay [4], in assay [5] and in [6] was “inactive” throughout. Besides, the Potency entry in assay [7], in assay [8], in assay [9] and in assay [10] was “inactive” in each case.
Consider `CC(N)CN` (configuration not stated), for which the Potency result in [1], in assay [2], in assay [3], in assay [4], in [5] and in [6] was “inactive” throughout. Moreover, the Potency entry in assay [7], in assay [8], in [9] and in [10] was “inactive” in each case.
Regarding `CC1(C)O[C@@H]2C[C@H]3[C@@H]4CCC5=CC(=O)C=C[C@]5(C)[C@H]4[C@@H](O)C[C@]3(C)[C@]2(C(=O)CO)O1`, the Potency entry in assay [1], in [2], in [3], in assay [4], in assay [5] and in assay [6] was “inactive” each time. Moreover, the Potency result in [7], in assay [8] and in [9] was “inactive” throughout.
In the case of `CC1=CC(=O)CC(C)(C)C1(O)/C=C/C(C)=C\C(=O)O` (configuration not stated), the Potency entry in assay [1], in assay [2], in assay [3], in assay [4], in [5] and in assay [6] was “inactive” in each case. Besides, the Potency entry in [7], in assay [8], in assay [9] and in [10] was “inactive” in each case.
Regarding `CCCc1c(OCCCOc2ccc(OCC(=O)O)cc2)ccc(C(C)=O)c1O`, the Potency result in assay [1], in assay [2], in assay [3], in [4], in assay [5] and in assay [6] was “inactive” throughout. The Potency result in assay [7], in [8] and in [9] was “inactive” each time.
Turning to `CCCCN(CCCC)CCCOC(=O)c1ccc(N)cc1`, the Potency entry in [1], in assay [2], in assay [3], in [4], in [5] and in [6] was “inactive” in each case. The Potency result in assay [7], in assay [8] and in [9] was “inactive” in each case.
For `CCN(CC)CCNC(=O)c1ccc(NC(C)=O)cc1`, the Potency entry in [1], in [2], in assay [3], in [4], in assay [5] and in [6] was “inactive” each time. The Potency entry in assay [7], in assay [8] and in assay [9] was “inactive” in each case.
As for `CC1CC(O)CC(C)(C)C1` (configuration not stated), the Potency entry in assay [1], in assay [2], in assay [3], in [4], in assay [5] and in assay [6] was “inactive” each time. Also, the Potency result in assay [7], in assay [8] and in assay [9] was “inactive” in each case.
For the compound `Cc1cc(C(=C2C=CC(=Nc3ccc(S(=O)(=O)O)cc3S(=O)(=O)O)C=C2)c2ccc(Nc3ccc(S(=O)(=O)O)cc3)cc2)ccc1N`, the Potency result in [1], in assay [2], in assay [3], in assay [4], in [5] and in assay [6] was “inactive” throughout. Besides, the Potency result in assay [7], in assay [8] and in assay [9] was “inactive” each time.
As to `C=CC(C)(O)CCCC(C)CCCC(C)CCCC(C)C` (configuration not stated), the Potency result in assay [1], in [2], in [3], in assay [4], in assay [5] and in assay [6] was “inactive” each time. Further, the Potency entry in assay [7], in assay [8], in assay [9] and in [10] was “inactive” each time.
Consider `CC(C)(C)C(=O)C(Oc1ccc(Cl)cc1)n1ccnc1` (configuration not stated), for which the Potency result in [1], in assay [2], in assay [3], in assay [4], in assay [5] and in assay [6] was “inactive” throughout. Further, the Potency result in assay [7], in assay [8], in [9] and in assay [10] was “inactive” each time.
Turning to `CCC(C)(O)CCC=C(C)C` (configuration not stated), the Potency result in assay [1], in [2], in assay [3], in assay [4], in assay [5] and in assay [6] was “inactive” each time. For the same compound, the Potency result in assay [7], in assay [8] and in assay [9] was “inactive” each time.
